Hit rate of the full screen: of about 2,000 compounds, about 25 (1%) were called active.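 Rule for the calls: active = log2 luciferase ratio at or below -0.5849, meaning signal at two thirds of solvent-only control or lower; inactive = the rest.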 This excerpt belongs to a sample that is enriched for actives.

log2 luciferase activity ratio data for 71 molecules are collected here from PubChem BioAssay AID1224817 (Yan Lab, Georgia Cancer Center, Augusta University, 2016).

This experiment in a line: inhibitors of EIF4E gene expression, primary screen, cell-based, HT1080, luciferase reporter (AID 1224817).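 Note: luciferase reports endogenous eIF4E expression since it is co-expressed from the native EIF4E locus.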 The conditions noted are these: HT1080 EIF4E-luc2 knock-in reporter, 16 h, at 2.5 µM, stronger effect = lower value. (Reporter assays use an easily measured gene product as a stand-in for the process of interest.)
Turning to `C[C@@H]1C(=O)C[C@H]2C(C)(C)CCC[C@]2(C)[C@@]1(O)CCc1ccoc1`, the log2 luciferase activity ratio was -0.608 (active).
With `CC1(C)C(CC(=O)O)CCCC1CC(=O)O` (stereo unspecified), the log2 luciferase activity ratio was -0.193 (inactive).
Then `Cc1ncc(COP(=O)(O)O)c(C)c1O`, with 0.148 (inactive).
Then `O=C(O)CCSC1=NCCN1`, with -0.275 (inactive).
Then `NNC(=O)Cc1cccnc1`, with 0.269 (inactive); and `NC(CCCCO)C(=O)O` (stereo unspecified), with 0.0343 (inactive); and `C[N+](C)(C)/N=C/c1ccc(O)c(O)c1`, with -0.303 (inactive).
`C=C1C(=O)OC2C1C(OC(=O)/C(C)=C/COC(C)=O)CC1(CO1)C1C(O)C=C(C)C21` (stereo unspecified): the log2 luciferase activity ratio was -0.477 (inactive).
In the case of `CN(C)Cc1c[nH]c2nc[nH]c(=O)c12`, the log2 luciferase activity ratio was 0.205 (inactive).
Take `CCCNc1ncnc2[nH]ncc12`: the log2 luciferase activity ratio is -0.531 (inactive).
For `OC(c1cc(C23CC4CC(CC(C4)C2)C3)nc2c(Cl)cc(Cl)cc12)C1CCCCN1` (stereo unspecified) the value was 0.104 (inactive); for `CC(C)(CC(=O)Nc1ccccc1)C(=O)O`, -0.26 (inactive).
In the case of `CNC(c1ccncc1)C(NC)c1ccncc1` (stereo unspecified), the log2 luciferase activity ratio was 0.0459 (inactive).
Then `NCCSCCC(=O)O`, with -0.0504 (inactive); and `O=C(O)CSCC(=O)c1ccccc1`, with -0.355 (inactive).
For `Cc1cc(N)c2cc(OCCOc3ccc4nc(C)cc(N)c4c3)ccc2n1` the value was -0.0306 (inactive); for `O=S1(=O)OC(c2ccc(O)cc2)(c2ccc(O)cc2)c2ccccc21`, 0.424 (inactive).
Take `O=c1ccc2nc3ccc(O)cc3oc-2c1`: the log2 luciferase activity ratio is -0.212 (inactive).
On to `Cn1c([N+](=O)[O-])cnc1CN1CCN(CCO)CC1`, for which the log2 luciferase activity ratio is 0.268 (inactive).
Take `CS(=O)(=O)Nc1ccc(Nc2c3ccccc3nc3ccccc23)cc1`: the log2 luciferase activity ratio was 0.308 (inactive).
Take `Oc1ccc2ccccc2c1CN(Cc1c(O)ccc2ccccc12)C1CCCCC1`: the log2 luciferase activity ratio is -0.018 (inactive).
For `CC(CSC(=N)N)C(N)=O` (stereo unspecified) the value was 0.0537 (inactive).
Turning to `O=C1N[C@@H]([C@H]2CC[C@H](Cl)CN2)C(=O)N[C@H]1[C@H]1CC[C@H](Cl)CN1`, the log2 luciferase activity ratio is -0.835 (active).
Then `OC(Cc1cccnc1)(c1ccccc1)c1ccccc1`, with -0.0482 (inactive).
Take `Cc1cc(N=Cc2c(CO)cnc(C)c2O)c(N=Cc2c(CO)cnc(C)c2O)cc1C.[Zn]`: the log2 luciferase activity ratio is 0.374 (inactive).
Then `COc1c2c(cc3c1[C@@H]1Oc4c(ccc(O)c4CC=C(C)C)[C@@H]1CO3)OC(C)(C)C=C2`, with -0.0761 (inactive).
Then `OC1(c2ccccc2)c2ccccc2NC2=NCCN21` (stereo unspecified), with 0.416 (inactive); and `CC1CC(C)CN(S(=O)(=O)c2cc(Cl)c(Oc3ccc([N+](=O)[O-])cc3Cl)c(Cl)c2)C1` (stereo unspecified), with 0.55 (inactive); and `CC1CN(CCO)CCN1c1ccccc1` (stereo unspecified), with 0.393 (inactive).
`O=C(O)C1CC[N-]CC1.O=C(O)C1CC[N-]CC1.[NH2-].[NH2-].[Pt+4]`: the log2 luciferase activity ratio was 0.578 (inactive).
For `O=C(N/N=C/c1ccc2c(c1)CCC2)c1ccccc1O` the value was 0.157 (inactive).
For `O=C(O)/C=C/C(=O)Nc1cccc2c1-c1ccccc1C2=O` the value was -0.335 (inactive); for `Nc1nccc(Nc2ccc(S(N)(=O)=O)cc2)n1`, -0.103 (inactive); for `N=C(CC(=O)Nc1ccccn1)c1ccccc1`, 0.825 (inactive).
Then `CN(C)CCCn1c2c3ccccc3ccc2c2oc(=O)c3ccccc3c21`, with -0.461 (inactive); and `CC(C)(C)CC(C)(C)c1cc(O)c(O)c(CN2CCCCC2)c1`, with -0.183 (inactive).
As to `O=C1C(Cl)=C(Sc2nnc3c4ccccc4c4ccccc4c3n2)C(=O)c2ccccc21`, the log2 luciferase activity ratio was 0.552 (inactive).
For `COC(=O)[C@]1(C)CCC[C@]2(C)C3=CC(=O)[C@@]4(C(C)C)O[C@H]4[C@]3(O)CC[C@@H]12`, the log2 luciferase activity ratio is -0.359 (inactive).
Then `O=C(O)C(=O)/C=C(\O)c1ccc(Br)cc1`, with -0.065 (inactive); and `CN(C)CC(O)c1ccc(Cl)c2ccccc12` (stereo unspecified), with -0.0364 (inactive).
Then `COc1ccc(/C=N/NC(=O)O)cc1`, with 0.161 (inactive).
As for `COC(=O)[C@@]12OC[C@]34[C@H]([C@@H](O)[C@@H]1O)[C@@]1(C)C=C(OC5OC(CO)C(O)C(O)C5O)C(=O)[C@@H](C)[C@@H]1C[C@H]3OC(=O)[C@H](OC(=O)/C=C(\C)C(C)C)[C@@H]24` (stereo partly specified), the log2 luciferase activity ratio is 0.215 (inactive).
For `COc1cccc2[nH]c(-c3ccccn3)nc12`, the log2 luciferase activity ratio is 1.75 (inactive).
On to `O=C(O)CC1OCC=C2C[N+]3([O-])CCC45c6ccccc6NC4C1C2CC53` (stereo unspecified), for which the log2 luciferase activity ratio is 0.195 (inactive).
With `O=C(O)C1CC[N-]CC1.O=C(O)C1CC[N-]CC1.[Cl][Pt+2]([Cl])([Cl])[Cl]`, the log2 luciferase activity ratio is -0.241 (inactive).
For `N=C(N)c1ccc(/C=C/c2ccc(C(=N)N)cc2)cc1` the value was -0.247 (inactive); for `Cc1ccc2nc(-c3ccc(NC(=O)c4ccc(N)cc4)c(S(=O)(=O)O)c3)sc2c1`, 0.394 (inactive).
For `Nc1ccc(S(=O)(=O)NCCS(=O)(=O)O)cc1` the value was -0.13 (inactive); for `O=C(O)CC(C(=O)O)c1ccccc1[N+](=O)[O-]` (stereo unspecified), -0.346 (inactive).
For `C=C1C(=O)OC2C1C(OC(=O)/C(C)=C/C)CC(O)(CCl)C1C(OC(C)=O)C=C(C)C21O` (stereo unspecified), the log2 luciferase activity ratio is -1.14 (active).
Take `Cc1cc(=Nc2ccc3c(c2)c(N)cc(C)[n+]3C)nc(N)n1C`: the log2 luciferase activity ratio is -0.0953 (inactive).
For `CC(C)=CCNc1ncnc2c1c(C#N)cn2C1OC(CO)C(O)C1O` (stereo unspecified) the value was -0.135 (inactive); for `C[n+]1cccc(/C=C/c2ccc3cccc(O)c3n2)c1`, 0.721 (inactive); for `O=C1COC(c2ccccc2O)=NN1CCCN1CCCC1`, 0.0493 (inactive).
For `C=C1C(=O)OC2CC(C)C3(O)CCC(=O)C3(C)CC12` (stereo unspecified), the log2 luciferase activity ratio was -0.237 (inactive).
For `O=C(O)c1cccc(CN2CCCCC2)c1` the value was 0.0092 (inactive).
With `c1ccc2cc(-c3cc(-c4cc(-c5ccc6ccccc6c5)on4)no3)ccc2c1`, the log2 luciferase activity ratio was 0.0163 (inactive).
Consider `O=S(=O)(O)C(c1ccccc1)C(O)c1ccccc1` (stereo unspecified), for which the log2 luciferase activity ratio is -0.161 (inactive).
Then `CN1CC(c2ccccc2)C(O)(C2(c3ccccc3)CN(C)CC(c3ccccc3)C2=O)C(c2ccccc2)C1` (stereo unspecified), with -0.0781 (inactive); and `CN(C)c1ccc2nc3c(C(=O)O)cc(=O)c(O)c-3oc2c1`, with -2.21 (active).
For `CC1=C2[C@H]3OC(=O)[C@@H](C)[C@@H]3CC[C@@]2(C)C=C/C1=N\O`, the log2 luciferase activity ratio is -0.026 (inactive).
Regarding `O=C1c2cccc([N+](=O)[O-])c2C(=O)N1c1ncn[nH]1`, the log2 luciferase activity ratio is -0.0931 (inactive).
Then `NNC(=O)CS(=O)(=O)Nc1ncccn1`, with -0.266 (inactive); and `OCCNc1ncnc2c1ncn2C1OC(CO)C(O)C1O` (stereo unspecified), with -0.0424 (inactive).
As for `O=C1c2cccc(O)c2C(=O)c2c(OC3OC(CO)C(O)C(O)C3O)cccc21` (stereo unspecified), the log2 luciferase activity ratio is -0.141 (inactive).
Turning to `O=C(O)CCn1cnc2c(=S)nc[nH]c21`, the log2 luciferase activity ratio is -0.179 (inactive).
Then `CC(C)(N=NC(C)(C)C1=NCCN1)C1=NCCN1`, with -0.215 (inactive); and `CN(C)Cc1ccc(O)c(CN(C)C)n1`, with -0.0218 (inactive); and `COc1ccc(CCN(C)CCCC(C#N)(c2ccc(OC)c(OC)c2)C(C)C)cc1OC` (stereo unspecified), with -0.662 (active).
Then `N=C(N)SCCN1CCCCC1`, with 0.0135 (inactive); and `COc1ccc(CNC(C)C(=O)O)cc1` (stereo unspecified), with -0.198 (inactive).
